From PubChem BioAssay
FXN GAA850 act = frataxin GAA850 promoter activation | AID 540364 | 360,000 tested, 0.56% active | HEK293 lucGAA850 FXN promoter luciferase reporter, 24 h; percent of 10 µM SAHA response | activation, % at 6 µM;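 active = activation above the average of all compounds screened plus 3 SD, cutoff fixed separately per campaign, cut at about 7.5% in these data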;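 note: 0% = DMSO wells and 100% = 10 µM SAHA wells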
HSF1 inh = HSF1 inhibition; activity change, negative = inhibition, % at 7.5 µM (by protocol); 300,000 tested, 0.77% active; NIH3T3-HGL HSE-luciferase, MG132-induced, luminescence 8 h; stronger effect = lower value;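 active = more than half of replicate wells show activity change below -50%, luminescence cut by over half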;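 note: luciferase reports HSF-1 transcriptional activity via heat shock element; 0% = median of DMSO wells and -100% = zero luminescence signal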
NR0B1 inh = NR0B1 (DAX1) inhibition; P51843; HEK293 Gal4-DAX1 luciferase reporter, luminescence; inhibition, % at 6.75 µM; 340,000 tested, 0.99% active;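 active = inhibition above the mean over all tested compounds plus 3 SD, cut at about 4.2% in these data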;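 note: 0% = DAX1-transfected cells with DMSO and 100% = empty-vector control cells with DMSO; inhibition shows as a rise in luminescence from relieved DAX1 repression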
HSF1 activator = increases HSF-1 driven luciferase reporter signal; 300,000 tested, 1.7% active; activation, % at 9 µM; NIH3T3-HGL HSF-1 luciferase reporter, MG132, 8 h; 100% = twice DMSO control signal;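 active = mean replicate activation of at least 50% with a set share of replicates each reaching 50%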;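 note: 0% = median of the neutral control wells and 100% = twice that signal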
AHR activator = human AHR activation; AID 2796; activation, % at 5 µM; AHR-responsive luciferase reporter cells, luminescence; 320,000 tested, 2.5% active; in the data active = activation above about 47%;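 note: 0% = vehicle wells and 100% = reference agonist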
Target sequence (P35869 whole entry, looked up): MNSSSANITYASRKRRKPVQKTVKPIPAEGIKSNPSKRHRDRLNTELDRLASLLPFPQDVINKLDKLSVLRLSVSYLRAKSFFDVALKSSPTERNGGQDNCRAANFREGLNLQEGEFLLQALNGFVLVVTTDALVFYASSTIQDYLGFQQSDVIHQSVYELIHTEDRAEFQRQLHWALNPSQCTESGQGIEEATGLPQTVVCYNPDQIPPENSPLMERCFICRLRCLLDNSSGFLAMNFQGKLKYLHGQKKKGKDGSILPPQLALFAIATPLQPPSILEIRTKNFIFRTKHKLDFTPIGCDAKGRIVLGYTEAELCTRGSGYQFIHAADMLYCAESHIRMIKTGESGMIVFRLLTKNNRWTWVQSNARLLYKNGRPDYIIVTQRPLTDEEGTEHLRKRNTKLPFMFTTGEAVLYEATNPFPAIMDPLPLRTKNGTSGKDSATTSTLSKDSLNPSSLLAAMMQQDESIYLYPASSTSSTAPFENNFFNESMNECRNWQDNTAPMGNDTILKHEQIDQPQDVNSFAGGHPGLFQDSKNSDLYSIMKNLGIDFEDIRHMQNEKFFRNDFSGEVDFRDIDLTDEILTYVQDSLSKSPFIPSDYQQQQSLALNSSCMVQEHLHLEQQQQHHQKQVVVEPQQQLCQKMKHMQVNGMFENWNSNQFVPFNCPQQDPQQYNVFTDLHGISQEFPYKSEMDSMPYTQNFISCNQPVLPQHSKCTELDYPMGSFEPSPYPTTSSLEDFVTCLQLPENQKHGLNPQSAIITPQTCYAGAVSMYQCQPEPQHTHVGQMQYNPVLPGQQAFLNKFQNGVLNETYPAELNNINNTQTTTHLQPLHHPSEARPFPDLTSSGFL
GAA30 counter = GAA30 FXN promoter activation counter-screen; HEK293 lucGAA30 FXN promoter luciferase, 24 h; DMSO = 0%, 5 µM ipriflavone = 100%; shares compounds with FXN GAA850 act; activation, % at 6 µM; 1,900 tested, 66% active; AID 588350;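 active = mean activation above the mean of solvent-only control wells plus 3 SD, cut at about 22% in these data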;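 note: counterscreen of GAA850 promoter hits where activity marks nonselective or luminescence artifacts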
GAA850 confirm = confirmation of GAA850 frataxin (FXN) promoter activators. shares compounds with FXN GAA850 act. HEK293 lucGAA850 FXN promoter luciferase reporter, 24 h; 100% = activation by SAHA. activation, % at 6 µM. 1,900 tested, 86% active;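 active = mean activation above a set limit taken from the primary screen, cut at about 8% in these data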;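 note: 0% = DMSO wells and 100% = 10 µM SAHA wells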
* = called active by the depositor; ? = inconclusive; . = no result given. This is a sample that favours compounds with a hit; in the whole collection about 5.4% have one here.

SMILES	FXN GAA850 act	HSF1 inh	NR0B1 inh	HSF1 activator	AHR activator	GAA30 counter	GAA850 confirm
O=C(Nc1nnc([C@H]2C[C@H](O)[C@@H](CO)O2)s1)c1cccc(OC(F)(F)F)c1	-1	.	.	.	.	.	.
O=S(=O)(Nc1cccc2ccccc12)c1ccccc1F	1	23	-1	31	5	.	.
COc1cc2c(c(OCC(=O)NC(C)C)c1)C(=O)O[C@@H](C)CCCC(=O)CCCCC2	12*	2	-2	7	1	23*	9.8*
O=C(N/N=C/c1cccs1)c1cc(-c2ccc(Cl)s2)[nH]n1	1	-7	1	-1	32	.	.
CCN(C[C@H]1N[C@@](CC)(C(=O)OC)[C@H]2C(=O)N(Cc3ccccc3)C(=O)[C@@H]12)C(=O)Nc1ccc(C(F)(F)F)cc1	8.4*	.	0	.	2	27*	14*
Cc1ccc(/C=C/C(=O)N2CCc3ccccc32)o1	11*	22	2	40	12	116*	37*
O=S(=O)(Nc1ccc(N2CCCCC2)cc1)c1cccc2cccnc12	8.0*	-1	2	3	-4	19	7
COC(=O)c1ccc(NC(=O)CN2CCN(S(=O)(=O)c3ccc(Br)cc3)CC2)cc1	0	8	1	-3	3	.	.
Clc1ccc(-c2cnc3cccnn23)cc1	9.0*	.	.	.	.	38*	15*
COc1ccc(CNC(=O)C2=CC(c3ccc(C)cc3)=NS(=O)(=O)N2C)cc1	-1	-2	1	13	-2	.	.
O=C(Nc1ccc(Cl)cc1)C1CCCCN1S(=O)(=O)c1ccccc1 (stereo unspecified)	7.9*	.	-1	.	11	24*	8.3*
COc1ccccc1C(=O)NCCC(=O)NCCC12CC3CC(CC(C3)C1)C2	8.1*	4	-1	-11	-2	21	14*
C=CCn1nnc2sc3c(c2c1=O)CCC(C)C3 (stereo unspecified)	8.7*	1	1	3	-2	71*	30*
CC(/C=C/c1ccc(OCc2ccccc2)cc1)=N\O	7.9*	37	1	?	-5	117*	38*
Cc1ccc(C(=O)NCc2ccc3c(c2)OCO3)cc1C	8.7*	7	1	7	13	57*	22*
CC(/C=N/NC(=O)c1sc(N)nc1C)=C\c1ccccc1	8.1*	44	1	75*	-10	116*	41*
COC(=O)N1[C@H](C)C=C[C@]1(Cc1ccccc1)C(=O)NCCCNc1ncc(C(F)(F)F)cc1Cl	7.8*	10	1	22	6	23*	11*
COc1ccc(C(CNC(=O)CSc2ccc(Br)cc2)N2CCOCC2)cc1 (stereo unspecified)	3	6	0	12	2	.	.
CC(=O)N1CCN(c2ccc(NC(=O)c3ccc([N+](=O)[O-])o3)cc2Cl)CC1	7.7*	-88*	-1	-89	-4	41*	28*
CCc1nc2sc(C#N)c(N)c2c2c1CCCC2	10*	-13	0	-8	4	14	14*
COc1ccc(NC(=O)C(NC(=O)c2ccc(C)cc2)c2ccccc2)cc1 (stereo unspecified)	2	0	2	12	3	.	.
Cc1ccc2nc(-c3ccc(NC(=O)COC(=O)c4cncc(Br)c4)cc3)sc2c1	8.4*	-23	3	-38	.	107*	29*
COc1cc(CC(=O)OCC(=O)c2ccc(F)cc2)cc(OC)c1OC	0	.	1	.	0	.	.
CC1Oc2ccccc2C=C1/C=N/Nc1ccc(C(=O)O)cc1 (stereo unspecified)	10*	-21	-1	-28	0	97*	38*
N#CCSc1ccc(-c2nc3ccccc3[nH]2)cn1	7.8*	22	0	49	11	85*	27*
SMILES	FXN GAA850 act	HSF1 inh	NR0B1 inh	HSF1 activator	AHR activator	GAA30 counter	GAA850 confirm
COC(=O)NNC(=O)COc1ccc(Cl)cc1	-1	-5	2	-4	0	.	.
Cc1c(-c2nc(N)nc(Nc3ccc(F)cc3)n2)oc2ccccc12	9.8*	23	2	44	-12	89*	38*
CCOC(=O)CNc1c(-c2ccc(OC)cc2)nc2ccc(Cl)cn12	8.0*	29	1	33	9	92*	25*
Cc1noc(C)c1NC(=O)N(C)C[C@H]1OCCCC[C@@H](C)Oc2ccc(NC(=O)c3ccccc3)cc2C(=O)N([C@H](C)CO)C[C@@H]1C	-2	.	1	.	.	.	.
COc1ccc(S(=O)(=O)N2CCN(C(=O)NCc3ccc(OC)c(OC)c3)CC2)cc1	1	-5	0	-3	0	.	.
CCOC(=O)c1c(NC(=O)CSc2c[nH]c3ccccc23)sc2c1CCCC2	1	10	-1	34	17	.	.
O=C(c1cc(COc2ccc(F)cc2Cl)on1)N1CCSCC1	10*	33	1	84*	-5	110*	44*
Cc1ccc(NC(=O)CN(C)C(=O)C(Sc2ccccc2)c2ccccc2)cc1 (stereo unspecified)	-2	.	0	.	1	.	.
Cc1ccc(C2=NN(CC(=O)NCCN(C)C)C(=O)CC2)cc1	2	-7	-1	-11	4	.	.
O=C(Nc1cccc2cccnc12)c1ccccc1Br	1	6	-2	-1	4	.	.
CCCCN(Cc1nc2ccccc2c(=O)[nH]1)C(=O)c1nn(C)c(=O)c2ccccc12	-2	.	-2	.	.	.	.
Cc1cc(C)c(S(=O)(=O)Nc2nnc(C)s2)c(C)c1	2	-4	1	-21	-5	.	.
CC(O)[C@@H](NC(=O)C1CCC(CNC(=O)[C@H](Cc2ccccc2)NC(=O)OC(C)(C)C)CC1)C(=O)O (stereo partly specified)	0	4	-1	5	1	.	.
COc1cc(/C=N/Nc2ncnc3sc4c(c23)CCC4)ccc1O	20*	-13	0	-31	.	67*	20*
Cc1oc(-c2ccc3c(c2)OCCO3)cc1C(=O)NCC(=O)O	3	-33	-1	-29	3	.	.
CCOC(=O)c1sc(=NC(=O)c2ccco2)n(C)c1C	5	.	1	.	18	.	.
CC(C)(C)C(=O)OC/C(N)=N/OC(=O)c1ccc(Cl)cc1	0	15	-1	42	17	.	.
Cc1ccc(Nc2nc(N)c([N+](=O)[O-])c(NCc3ccco3)n2)cc1	8.9*	26	0	37	7	67*	34*
Cc1ccc(-n2ncc3c(N4CCCC4)ncnc32)c(C)c1	7.6*	17	0	29	7	72*	24*
Cc1ccc(N(C(=O)c2nsc(Cl)c2Cl)C(C(=O)NC2CCCC2)c2ccc(O)cc2)cc1C (stereo unspecified)	9.5*	3	0	15	2	34*	14*
CCC1CCCCN1S(=O)(=O)c1ccc(C(=O)Nc2nnc(C3=COCCO3)o2)cc1 (stereo unspecified)	1	-5	0	0	4	.	.
